# Measurements as given in ChEMBL document CHEMBL3988442, “University of Dundee, Small-Polar-MMV Screening Library” (2021).
# Key:
# [1] = molecular target: T1, Aspartate--tRNA(Asp/Asn) ligase (Mycobacterium tuberculosis (strain ATCC 25618 / H37Rv)) (UniProt P9WFW3); experiment: Assay for Asp RNA synthetase-1 from Mycobacterium tuberculosis; type: functional; parameters: scale not given: direction of the effect not stated beside the values; conditions: 30 µM; also: in the data most compounds retested in dose-response had high values
# T1 sequence (whole entry): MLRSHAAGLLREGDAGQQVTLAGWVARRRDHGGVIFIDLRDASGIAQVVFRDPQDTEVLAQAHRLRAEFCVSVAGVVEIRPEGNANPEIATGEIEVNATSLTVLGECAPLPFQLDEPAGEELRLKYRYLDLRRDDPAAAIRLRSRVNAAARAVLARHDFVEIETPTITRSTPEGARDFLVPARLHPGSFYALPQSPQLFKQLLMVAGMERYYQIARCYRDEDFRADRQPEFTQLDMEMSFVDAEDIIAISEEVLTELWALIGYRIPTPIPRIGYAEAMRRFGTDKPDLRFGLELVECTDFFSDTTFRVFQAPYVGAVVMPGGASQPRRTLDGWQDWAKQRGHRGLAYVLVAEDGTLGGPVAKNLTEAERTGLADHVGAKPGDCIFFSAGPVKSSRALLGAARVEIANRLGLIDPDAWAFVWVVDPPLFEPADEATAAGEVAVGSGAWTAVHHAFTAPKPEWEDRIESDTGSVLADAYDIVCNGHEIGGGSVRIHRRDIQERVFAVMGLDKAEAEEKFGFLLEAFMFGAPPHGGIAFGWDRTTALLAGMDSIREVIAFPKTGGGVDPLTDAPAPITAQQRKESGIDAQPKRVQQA
# [2] = molecular target: Shiga toxin 2 (Escherichia coli O157:H7) (UniProt P09385+P09386); experiment: E. coli 0.157:H7 Shiga Toxin SOP - stx2 screening assay; type: functional; parameters: scale not given: direction of the effect not stated beside the values; conditions: 30 µM
Compound,Percent Effect [1] [%],Percent Effect [2] [%]
Cc1noc(C)c1-c1cccc(CC2CCN(C(=O)c3cc[nH]n3)C2)n1 (stereo not given),-1.22,4.37
CCc1c(C(=O)N2CCCN(C(C)=O)CC2)cnn1C(C)(C)C,0.899,3.41
COc1cc(CNCc2c(C)nn(C)c2N(C)C)ccc1C,-3.09,9.03
O=S1(=O)COCCN1Cc1ccc(Cl)c(F)c1,2.49,-5.38
CCOC[C@@H]1CCC[C@@]12CN(Cc1nccs1)CCO2,-0.28,13.3
COc1ccc(CNC(=O)NC2CCN(CC(F)F)CC2)cc1C,-0.127,-3.6
COc1cccc(C)c1C(=O)N1C[C@@H](CN(C)C)[C@@H](CO)C1,0.951,-14.7
NC(=O)COc1ccc(CNCc2ccc(F)cc2F)cc1,-4.09,-18.8
Cc1cc(CN2CCOC(CN(C)C)C2)no1 (stereo not given),1.81,26.2
N#Cc1ccc(C(=O)N2CCC3(CC2)C(=O)Nc2ccccc23)cn1,6.62,1.52
CC(C)(C)c1ncc(C(=O)NCCS(N)(=O)=O)s1,-1.74,28.8
Cc1cc(C)c2c(c1)C1(CC(=O)Nc3c1cnn3C(C)C)C(=O)N2 (stereo not given),1.68,1.39
CC(=O)N1CCN(C(=O)c2cc(-n3cnnn3)ccc2Cl)CC1,-1.41,-21.8
CSCCCN1CC[C@@H](NC(=O)c2cnccn2)[C@H](O)C1,-0.39,2.82
Cc1cnn(CCNCc2nnc(C3CC3)o2)c1,4.75,-42.1
COCc1cnc2n1CCN(Cc1cccnc1)C2C (stereo not given),4.46,-10.3
O=C(c1ccc(Br)o1)N1CCCC(n2cncn2)C1 (stereo not given),5.01,-10.4
Cc1noc(CN2Cc3ccccc3CC2c2nnc(C)o2)n1 (stereo not given),-2.54,-7.76
Cc1cc2c(cc1C(=O)N1CC[C@H](CO)[C@@H](O)C1)OCCO2,-0.915,8.21
CCS(=O)(=O)CCn1ccc(NC(=O)CCc2cccc(C)c2)n1,2.58,-19.5
CCC1=N[C@@]2(CC[C@@H]3CN(Cc4ccccc4F)C[C@@H]32)C(=O)N1CC,3.79,-13.9
COc1ccc(CNCC2CC2)cc1F,2.55,28.8
CCc1nccn1C1CCCN(C(=O)c2ccc3[nH]cnc3c2)C1 (stereo not given),0.869,11.5
c1cnc(-c2nc(CNCCn3cccn3)cs2)nc1,-1.5,5.58
Cc1nc(N2CCCCC2)ncc1-c1cc(O)[nH]n1,-0.348,-1.17
